CHT block: inhibitors of human choline transporter CHT; High affinity choline transporter 1 (Homo sapiens), Q9GZV3; CHT-expressing cells, membrane potential dye, choline response; hits give low values; B-score at 10 µM; 0.86% of 310,000 active;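 active means B-score over 3 SD under the library average, and starting fluorescence ratio not unusually high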;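 further: choline stimulus applied at its EC90 after an EC20 pre-addition; B-score computed on integrated fluorescence ratio after choline addition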
Target sequence (Q9GZV3 whole entry, looked up): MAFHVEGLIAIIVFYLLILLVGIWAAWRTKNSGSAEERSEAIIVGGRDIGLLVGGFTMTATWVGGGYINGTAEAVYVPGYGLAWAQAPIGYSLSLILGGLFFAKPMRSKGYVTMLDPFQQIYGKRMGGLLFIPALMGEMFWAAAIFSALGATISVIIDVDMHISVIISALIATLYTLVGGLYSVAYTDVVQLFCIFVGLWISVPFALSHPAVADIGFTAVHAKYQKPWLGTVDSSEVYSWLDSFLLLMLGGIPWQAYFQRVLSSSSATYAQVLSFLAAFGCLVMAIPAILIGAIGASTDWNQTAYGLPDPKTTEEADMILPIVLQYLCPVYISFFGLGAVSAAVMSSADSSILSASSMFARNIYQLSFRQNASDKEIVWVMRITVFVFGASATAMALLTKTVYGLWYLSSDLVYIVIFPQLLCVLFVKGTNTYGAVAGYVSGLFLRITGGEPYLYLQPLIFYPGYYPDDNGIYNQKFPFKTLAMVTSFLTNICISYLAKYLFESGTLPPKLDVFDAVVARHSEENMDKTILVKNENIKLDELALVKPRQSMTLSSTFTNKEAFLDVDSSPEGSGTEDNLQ
EP2 mod: EP2 receptor modulators, cAMP readout, primary screen, cell-based, HTRF cAMP, PGE2 stimulation. Prostaglandin E2 receptor EP2 subtype (Homo sapiens), P43116. EP2-expressing cells, cAMP HTRF FRET, PGE2 co-stimulation. induction, % at 25 µM. 0.83% of 260,000 active. AID 940, 2007;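 active means compounds whose cAMP rise, as percent of the full-agonist control response, exceeds 60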;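 further: rat C6 glioma line stably carrying human EP2 under a CMV promoter; the protocol text gives 20 µM as final concentration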
CHT PAM: CHT positive allosteric modulators, primary screen, cell-based, membrane potential dye, choline EC20; High affinity choline transporter 1 (Homo sapiens), Q9GZV3; CHT-expressing cells; hits give high values; LV-AA mutant CHT in HEK293 cells; B-score at 10 µM; 0.49% of 310,000 active; AID 488977, 2010;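 active means initial fluorescence not abnormally high and integrated response B-score, plate-corrected, over 3 SD above library mean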
PGE2 EP2 inh: human EP2 receptor antagonists, primary screen, TR-FRET cAMP, C6 glioma cells | Prostaglandin E2 receptor EP2 subtype (Homo sapiens), P43116 | C6 glioma cells expressing human EP2; cells stimulated with saturating PGE2 | inhibition, % at 25 µM | 0.52% of 260,000 active | AID 1422, 2008;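 active means percent inhibition above 40 after rounding to a whole number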;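 further: rat C6 glioma host cells with rolipram phosphodiesterase inhibitor present; the protocol text gives 20 µM as final concentration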
EP2 confirm: cAMP induction in EP2, EP4, beta2-AR and parental cells, confirmation, counter-screen for EP2 modulator project, cell-based, five parallel assays, C6 glioma, HEK293 | shares compounds with EP2 mod | cAMP HTRF induction; plus low (about EC15) PGE2 agonist | calls only at 20 µM (by protocol) | 47% of 1,300 active;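 active means cAMP induction above 50% in the main assay while under 30% in all four parallel counter assays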;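 further: rat C6 glioma cells stably expressing human EP2 receptor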
CHT inh conf: CHT inhibitors, confirmation, cell-based, membrane potential dye, duplicate | shares compounds with CHT block | CHT-expressing cells, choline membrane potential dye; LV-to-AA substituted CHT, HEK293 cells | CHT activity remaining % of control (hits give low values), % at 10 µM | 70% of 2,400 active | AID 493221, 2011;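 active means choline transporter activity left, mean of duplicates at 10 µM, below buffer-only control mean minus 3 SD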;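 further: depolarization triggered by choline at its EC90 following an EC20 pre-addition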
HEK293 MPD ctr: membrane potential effects in parental HEK293, counter-screen for CHT inhibitor project, cell-based, membrane potential dye; 4% of 2,400 active; AID 493222, 2011; shares compounds with CHT block; membrane potential ratio readout (active if shifted either direction beyond buffer ±3SD; no single direction) at 10 µM; choline response; active = decrease or increase beyond buffer ±3SD;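 further: parental cells lack the transporter so any hit is non-specific; ratio is peak minus trough fluorescence over baseline after EC90 choline challenge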
CHT activ conf: CHT activators, confirmation, cell-based, membrane potential dye, duplicate | shares compounds with CHT PAM | CHT-expressing cells, membrane potential dye fluorescence (FDSS); % of choline EC20–EC90 response window; HEK293 expressing CHT LV-AA mutant; choline added at its EC20 | activation, % at 10 µM | 91% of 2,500 active;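 active means primary screen active, with duplicate mean activation above negative control mean plus 3 SD, cut at about 11% in these data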
HEK293 MP dye: membrane potential response in parental HEK293 cells, counter-screen for CHT activator project, cell-based, membrane potential dye; shares compounds with CHT PAM; membrane potential dye fluorescence (FDSS); measured after EC20 choline addition; ratio readout change at 10 µM, hits read low; 62% of 2,500 active;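 active means duplicate-averaged ratio beyond 3 SD from buffer wells, up or down, though filed actives are nearly all decreases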
Large screens that a line does not name were inactive (follow-up assays come after a bar, where shown); ! = not active in a repeat. An excerpt weighted towards active compounds, which were near 2.1% of everything screened.

O=C(Nc1ccccc1Cl)C1C2CCC3C(CCC21)C3(Cl)Cl (configuration not stated)	none
CCN(C(=O)c1cc2c(=O)n3ccccc3nc2n1CCCOC)C1CCCCC1	CHT block -5 (no result: EP2 mod, PGE2 EP2 inh) | CHT inh conf 45% | HEK293 MPD ctr inactive
CCOC(=O)c1cnc2c(c(C)nn2C)c1Oc1ccc(Cl)cc1	EP2 mod 67, CHT PAM 6.4 | EP2 confirm active | CHT activ conf 27 | HEK293 MP dye inactive
Cc1ccc(Oc2ccc(NC(=O)Cn3ccsc3=N)cc2)cc1	CHT block -7.9 | CHT inh conf 16% | HEK293 MPD ctr inactive
CCc1nc2cc(NC(=O)c3nc(-c4ccc(F)cc4)oc3C)ccc2n1C	none (no result: CHT block, CHT PAM)
COCC(=O)N(C)c1nnc(-c2cnc(C)cn2)s1	EP2 mod 71, CHT PAM 6.4 | EP2 confirm inactive | CHT activ conf 59 | HEK293 MP dye -55
C=CCNc1nc(N2CCCC2)nc2ccccc12	none (no result: PGE2 EP2 inh)
COc1cc(N)c(C(=O)c2nccc3cc(OC)c(OC)cc23)cc1OC	none (no result: EP2 mod, PGE2 EP2 inh)
O=S(=O)(c1ccc(Cl)cc1)c1cnc(-c2cccnc2)nc1-c1ccccc1	none
Cc1cccc(NC(=O)c2ccccc2O)c1C	CHT block -6.36 | CHT inh conf 68.8% | HEK293 MPD ctr inactive
Clc1ccc(COn2c(-c3ccccc3)nc3ccccc32)cc1	EP2 mod 67, CHT PAM 6.5 | EP2 confirm inactive | CHT activ conf 26 | HEK293 MP dye inactive
COc1cc(C)c(CNC(=O)Cc2c(C)nc3nc(C)[nH]n3c2=O)cc1C(C)C	none (no result: CHT block, CHT PAM)
COc1cc2c(cc1OC)-c1cc(N3CCCc4ccccc43)nc(=O)n1CC2	CHT block -6.3, EP2 mod 61 | EP2 confirm inactive | CHT inh conf 70% | HEK293 MPD ctr inactive
Cc1cccc(Cn2c(Cc3ccccc3)nc3ccccc32)c1	EP2 mod 93, CHT PAM 9.8 | EP2 confirm active | CHT activ conf inactive | HEK293 MP dye inactive
O=C(CSc1nc2sc3c(c2c(=O)[nH]1)CCCC3)Nc1cccc(F)c1	none (no result: CHT block, CHT PAM)
CCCc1cc2c(=O)c(-c3ccccn3)c(C)oc2cc1O	CHT block -12 | CHT inh conf 9.4% | HEK293 MPD ctr inactive
CN1CCN(C2=C(Cl)C(=O)N(C3CCCCC3)C2=O)CC1	none
Cc1nc(NC(C)c2ccccc2)c2c3c(sc2n1)CCC3 (configuration not stated)	EP2 mod 71 | EP2 confirm inactive | CHT activ conf 18 | HEK293 MP dye inactive
Cc1cccc(C(=O)Nc2cccc(OCC(=O)O)c2)c1	CHT block -5, EP2 mod 95 | EP2 confirm active | CHT inh conf 57% | HEK293 MPD ctr inactive
Cc1n[nH]c(C)c1CCCCOc1ccccc1[N+](=O)[O-]	CHT block -5.5 (no result: EP2 mod, PGE2 EP2 inh) | CHT inh conf 52.0% | HEK293 MPD ctr inactive
COc1ccc(-c2nc(C(N)=O)c3[nH]c(=O)n(Cc4ccccc4)c3n2)cc1	none (no result: CHT block, CHT PAM, PGE2 EP2 inh)
O=C(Nc1ccccc1)c1nnn(Cc2ccccc2)c1NC(=O)C(F)(F)F	CHT block -5 | CHT inh conf 32% | HEK293 MPD ctr inactive
COc1ccc(N=Cc2cc(Cc3ccccc3Cl)cc([N+](=O)[O-])c2O)cc1OC	CHT block -6, EP2 mod 72 | EP2 confirm active | CHT inh conf inactive | HEK293 MPD ctr inactive
O=C(O)CSc1nnc2c3ccccc3c3ccccc3c2n1	none (no result: CHT block, CHT PAM)
Cc1oc(-c2ccccc2)cc1C(=O)Nc1cccc(/C=C\C(=O)O)c1	CHT block -8.9, EP2 mod 82 | EP2 confirm active | CHT inh conf 61% | HEK293 MPD ctr inactive
COc1ccc(C2=Nn3c(nnc3-c3ccccc3OC)SC2)cc1OC	CHT block -6.9, EP2 mod 74 | EP2 confirm inactive | CHT inh conf 48% | HEK293 MPD ctr inactive
Cc1ccc(N=Cc2cc(Cc3ccccc3Cl)cc([N+](=O)[O-])c2O)c(O)c1	CHT block -7.8, EP2 mod 68 | EP2 confirm inactive | CHT inh conf 64% | HEK293 MPD ctr inactive
COc1cc2nc(N3CCN(C(=O)C4CCCO4)CC3)nc(N)c2cc1OC (configuration not stated)	CHT PAM 8.3! | EP2 confirm inactive | CHT activ conf 43 | HEK293 MP dye -28
COc1ccc(CN(Cc2cc3ccc(OC)cc3[nH]c2=O)Cc2nnnn2C(C)(C)C)cc1	none (no result: CHT block, CHT PAM)
CCc1nnc(NC(=O)CSc2nnc(-c3cccnc3)n2Cc2ccccc2)s1	none (no result: CHT block, CHT PAM)
COc1ccccc1NC(=O)N(CCCO)Cc1cc2c(C)cc(C)cc2[nH]c1=O	none (no result: CHT block, CHT PAM)
CN(Cc1ccccc1)C(=S)Nc1ccc2nc3n(c(=O)c2c1)CCCCC3	CHT block -7 | CHT inh conf inactive | HEK293 MPD ctr inactive
O=C(Cc1ccccc1F)c1ccc(O)cc1O	CHT block -6.2 | CHT inh conf 45% | HEK293 MPD ctr inactive
CCn1c(=O)[nH]c2c(C(N)=O)nc(-c3cccc(F)c3)nc21	none (no result: CHT block, CHT PAM, PGE2 EP2 inh)
Cc1ccc(/C=C/C(=O)c2ccccc2)cc1	none
CCCCCCc1c(O)c2ccccc2[nH]c1=O	none
Cc1ccc(-c2nc(CN(C)Cc3ccc4nccnc4c3)c(C)o2)s1	CHT block -5.2 | CHT inh conf inactive | HEK293 MPD ctr inactive
